Assay outcomes as filed in PubChem.
A1 inh – inhibitors of A1. AID 2241. hit rate 0.51% among 21,000. caspase activation, % (test concentration not listed). MEF A1-2A-BIM cells, caspase-Glo luminescence, 3 h; percent of clofoctol signal, DMSO as zero;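 active means most replicate scores above 10, or exactly half above 10 with mean activity above 10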;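 further: effector caspase 3 and 7 activity cleaving a DEVD luciferin substrate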
Large screens that a line does not name were inactive. This excerpt belongs to a sample that is enriched for hits.

O=C(NCc1cccnc1)/C(=C\c1cccc(Oc2ccccc2)c1)S(=O)(=O)c1ccccc1	A1 inh 47
COc1cccc2sc(=NC(=O)Cc3cccc4ccccc34)n(C)c12	A1 inh 10
COc1ccc(-n2c(N)c(-c3nc4ccccc4s3)c3nc(C#N)c(C#N)nc32)cc1	none
C=CCc1c(C)c(C#N)c2nc3ccccc3n2c1NCCc1ccc(OC)c(OC)c1	none
CCCCS(=O)CSc1nc(-c2cccs2)cc(-c2ccccc2)c1C#N (configuration not stated)	none
CCCc1c(C#N)c(N)nc(SCCCN2CCN(c3cccc(Cl)c3)CC2)c1C#N	none
CCC(C(=O)NCc1cccc(OC)c1OC)n1sc2ccccc2c1=O (configuration not stated)	none
CC(=O)NCCSc1nc(-c2cccs2)cc(-c2ccc(F)cc2)c1C#N	A1 inh 10
Fc1c(F)c(C(F)(F)F)c(F)c2c1Oc1cc(Cl)c(Cl)cc1O2	none
COC(=O)c1cc(NC(=O)c2cccc(Cl)c2)cc(C(=O)OC)c1	none
Cc1ccc(SCC(=O)Nc2cc(C)on2)cc1	none
C=C(C)CC1(NC(C)c2ccccc2)CCCCC1 (configuration not stated)	A1 inh 9.8
CC(=O)NC(C)c1ccccc1 (configuration not stated)	none
CC(=O)NCCOc1ccc(C2CCCCC2)cc1	none
CCOC(=O)c1ccc(NC(=O)c2ccc(C(C)(C)C)cc2)cc1	none
CC(C)(C)C1CCC2(CC1)C(C#N)C2(C#N)C(=O)c1ccccc1 (configuration not stated)	none
Cc1ccc(SCc2cc(=O)[nH]c(/N=C(\N)Nc3ccccc3)n2)cc1	none
CCc1c(C(=O)c2ccc(OC)cc2)oc2c(C)c3oc(=O)cc(C)c3cc12	none
Cc1ccc(C(=O)C2C(=O)C(=O)N(CCCN3CCOCC3)C23C(=O)N(C)c2ccccc23)cc1F (configuration not stated)	none
O=C(CSc1ccc(F)cc1Cl)C12CC3CC(CC(C3)C1)C2	none
O=C(O)CSC12CC3CC(CC(C3)C1)C2	none
CCCn1nc(NC(=O)c2cccc(Cl)c2)c2cc3cc(C)ccc3nc21	A1 inh 12
O=C1Cc2c([nH]c3ccc([N+](=O)[O-])cc23)-c2ccccc2N1	A1 inh 10
c1ccc(C(c2ccccc2)N2CCN(CCCc3c[nH]c4ccccc34)CC2)cc1	none
CC(C)c1cc(NC(C)c2ccccc2)n2c(nc3ccccc32)c1C#N (configuration not stated)	none
COc1cc(OC)cc(-c2nc(N)c3c(C)c(-c4ccc(OC)c(OC)c4)sc3n2)c1	A1 inh 10
Cc1[nH]c2ccccc2c1C(O)c1cccnc1 (configuration not stated)	none
CC1=C(C(=O)Nc2ccccc2)C(c2ccc(C(C)C)cc2)n2c(nc3ccccc32)N1 (configuration not stated)	none
COc1ccc(C(=O)Nc2ccc(-c3cn4ccccc4n3)cc2)cc1	A1 inh 31
O=C(NCc1cccnc1)/C(=C\c1ccc(Br)cc1)S(=O)(=O)c1ccccc1	none
CCS(=O)CCSc1nc(-c2ccc(Br)cc2)cc(-c2ccccc2)c1C#N (configuration not stated)	none
N/C(=N/c1nc2ccccc2s1)NC(=O)c1cccc(Cl)c1	none
Nc1cc(C(F)(F)F)ccc1Oc1ccc(C2CCCCC2)cc1	A1 inh 11
CCC(Sc1nnc(C)n2c1cc1oc(C)cc12)C(=O)Nc1cccc(OC)c1 (configuration not stated)	none
O=C(CCn1c(SCc2cccc(F)c2)nc2ccccc2c1=O)NCCc1ccccc1	A1 inh 19
CSc1c(-c2ccc(Cl)cc2)[nH]c2ccccc12	A1 inh 14
COc1cc(-c2noc(-c3c(-c4ccccc4Cl)noc3C)n2)cc(OC)c1OC	none
CCCCCCN(CCCCCC)C(=O)Cc1c(-c2ccc(F)cc2)[nH]c2ccccc12	none
Cc1[nH]c2ccccc2c1C(c1ccccc1)N1CCN(C)CC1 (configuration not stated)	A1 inh 66
CCC(Sc1nc(Nc2ccc(F)cc2)c2ccccc2n1)C(=O)Nc1ccc2c(c1)OCO2 (configuration not stated)	none
Cc1ccc(SC(=O)c2c(C)noc2-c2cc(C)on2)cc1	A1 inh 9.8
O=C(Nc1cc(C(=O)Nc2ccccc2O)cc(C(=O)Nc2ccccc2O)c1)c1ccccc1	none
CCOC(CCn1c(SCc2cccc(F)c2)nc2ccccc2c1=O)OCC	none
COc1ccccc1C1CCN(Cc2cccc3ccccc23)CC1	none
COc1cc(NC(=O)CC(C)(C)C)c(OC)cc1Cl	none
Cc1ccc2c(c1)C(c1ccccc1)CC(C)N2C(=O)c1ccccc1F (configuration not stated)	none
Cc1ccc(NC(=O)CSc2nnc(C)n3c2cc2sccc23)cc1F	none
COc1ccc(N=c2cc(-c3ccc(OC)cc3)oc3ccc(O)cc23)cc1	none
Cc1cccc(NC(=O)c2cccc(Cn3nc(C)c(Cl)c3C)c2)c1C	none
CCN(C(=O)CC(C)C)C1CCCCC1	none
CCc1ccccc1NC(=O)C(C)(C)CC	none
COC(=O)C1CCN(C(=O)c2ccccc2)CC1	none
Cc1cc(C(F)(F)F)nc(SCCNC(=O)Cc2ccc(F)cc2)n1	none
c1ccc(-c2nc(C34CC5CC(CC(C5)C3)C4)cs2)cc1	none
CCC(C(=O)N(C)c1ccccc1)c1ccccc1 (configuration not stated)	none
N#CSCC(=O)C12CC3CC(CC(C3)C1)C2	A1 inh 36
CNC(=O)Cn1cc2c(n1)-c1c(oc(C(=O)N3CCCC3)c1C)CC2	none
Cc1nn(-c2ccccc2)c2c1C(C(F)(F)F)(C(F)(F)F)C(C#N)=C(N)O2	none
Cc1ccc(C(=O)NCC2OCCc3ccccc32)cc1 (configuration not stated)	none
Cc1ccc(-c2cc(=O)[nH]c3ccccc23)cc1	none
COc1ccccc1C1CCN(C(=O)c2scc(S(=O)(=O)c3ccc(Cl)cc3)c2C)CC1	none
COc1nc(NCCc2ccc(OC)c(OC)c2)nc(Nc2ccc(Cl)cc2)n1	none
FC(F)(F)c1[nH]nc(-c2ccccc2)c1C12CC3CC(CC(C3)C1)C2	A1 inh 11
Cc1ccc(-c2nc3sc4nc5ccccc5nc4n3n2)cc1	none
COc1ccc(-c2cc(C(F)(F)F)nc(SCCC(=O)Nc3ccccc3)n2)cc1	none
COc1ccc(NC(=O)c2ccc(CSc3ccccn3)cc2)cc1	none
FC(F)(F)c1ccc(Oc2ccc(Oc3ccc(C(F)(F)F)cn3)cc2)nc1	none
Cc1cc(-c2c(C(=O)Sc3ccccc3)c(C)nn2-c2ccccc2)no1	none
COC(=O)c1ccc(CSc2ccc3nnc(-c4ccc(Cl)cc4)n3n2)o1	none
O=C(CSc1nc2ccccc2c(=O)n1CCc1ccccc1)NCCc1ccccc1	none
CC(C)c1cc(NC2CCCCC2)n2c(nc3ccccc32)c1C#N	none
CCOC(=O)c1ccc(NC(=O)c2oc3c(c2C)-c2nn(Cc4ccc(C)cc4)cc2CC3)cc1	A1 inh 22
N#Cc1c(C(F)(F)F)cc(-c2cccs2)nc1SCC(=O)c1ccccc1	none
CCSc1ccsc1C1C(C#N)=C(N)N(c2cccnc2)C2=C1C(=O)CC(C)(C)C2 (configuration not stated)	none
CC(NC(=O)CC(c1ccccc1)c1ccccc1)c1ccccc1 (configuration not stated)	none
COC(=O)c1ccc([C@H]2C(C#N)=C(N)C(C#N)(C#N)C3=CCC(C(C)(C)C)C[C@@H]32)cc1 (some centres not stated)	none
Cc1ccccc1C(=O)Nc1cccc(-c2cn3ccccc3n2)c1	none
O=C(NCc1cccnc1)C1=CCN(S(=O)(=O)c2ccccc2)CC1	none
